Source: PubChem BioAssay (several laboratories)
EBV LMP1 NFkB – inhibitors of Epstein-Barr LMP1-induced NF-kappaB reporter; actives 0.69% (n = 350,000); LMP1-induced NF-kappaB luciferase reporter cells, luminescence; AID 504558; inhibition, % at 12.5 µM; in the data active means inhibition above about 41%;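 further: 0% = neutral control wells and 100% = reference inhibitor control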
LGR2 inh – blocks bursicon-induced cAMP signaling via Drosophila LGR2; HEK293 LGR2, CRE-luciferase, bursicon-stimulated, 4 h; inhibition, % at 9.99 µM; AID 720647; actives 0.35% (n = 380,000);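 active means drop in luminescence signal, shown as inhibition above about 50% in the replicate tests, limit read from the data, passing the limit was not always enough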;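 further: agonist challenge used bursicon conditioned medium at about half maximal strength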
HSP90 refold inh – HSP90 refolding inhibition in rabbit reticulocyte lysate; AID 1789; inhibition, % at 5.6 µM; luciferase refolding luminescence, 3 h; actives 0.91% (n = 290,000);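 active means inhibition above the screen-wide mean plus 3 SD, computed separately per campaign, cut at about 16% in these data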;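 further: 0% = DMSO wells and 100% = 60 µM geldanamycin wells; inhibitors lower the luminescence because luciferase stays unfolded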
TROY signal inh – inhibitors of TROY-dependent NF-kB signaling | inhibition, % at 10 µM | Q293 LMP1-TROYcd NF-kB luciferase reporter, 4 h | actives 0.98% (n = 360,000) | AID 1347056;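 active means compounds whose plate-normalised and pattern-corrected inhibition of the luciferase reporter signal at the single screening dose is 50% or more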
TWEAK-Fn14 inh – inhibitors of TWEAK-Fn14 interaction signaling | inhibition, % at 10 µM | TWEAK-stimulated Fn14 reporter cells, luciferase luminescence, 8 h | AID 1159606 | actives 2% (n = 360,000); in the data active means inhibition above about 50%
aDG glyco up – increases alpha dystroglycan glycosylation; Pro5-aDG cells, alpha-DG glycosylation AlphaScreen (IIH6); 0% Pro5, 100% B10-LARGE cell signal; activation, % at 10 µM; actives 0.22% (n = 360,000); AID 624168;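 active means activation of at least 8% versus controls, or a plate z-score of at least 8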;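 further: Pro5 are CHO cells carrying HIG-tagged alpha-DG that lacks glycosylation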
aDG conf – alpha-DG glycosylation activation, confirmation. shares compounds with aDG glyco up. Pro5-aDG cells, IIH6 AlphaLISA; scaled to LARGE-overexpressing B10 cells as 100%. activation, % at 10 µM (by protocol). actives 17% (n = 600). AID 651671;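 active means activation of at least 7% in one or more replicates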;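 further: cells exposed to compound for two days before detection; 0% = DMSO-treated Pro5 cells and 100% = DMSO-treated B10-LARGE cells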
The depositor's hits bear a star; . = no result given. Shown are actives, neighbours in structure and some others; about 2.6% of the full set was active somewhere.

SMILES	EBV LMP1 NFkB	LGR2 inh	HSP90 refold inh	TROY signal inh	TWEAK-Fn14 inh	aDG glyco up	aDG conf
C=CCc1c(C)nc(C)nc1N/N=C/c1ccc(N(C)C)cc1	2.2	-22.3	-2.1	-25.3	7.4	6.3*	0.4
O=C(NCCN1CCOCC1)c1ccc(Cl)c(S(=O)(=O)N2CCCCCC2)c1	9.3	.	-3.5	.	66.0*	4.7*	-0.8
CCc1cc(CNC(=O)c2ccc3nc(Cc4ccc(OC)c(OC)c4)oc3c2)on1	-3.8	-1.7	-1.2	1.1	16.2	8.2*	2.4
CC(=O)c1ccc(N2CCC(c3cc(-c4ccc(Cl)cc4Cl)n[nH]3)CC2)c([N+](=O)[O-])c1	7.7	.	-4.1	49.5	88.2*	8.8*	5.9
CCOc1ccc(NC(=O)c2ccc(F)c(S(=O)(=O)N3CCN(c4ccccn4)CC3)c2)cc1	17.6	17.8	1.9	44.1	44.2	5.0*	2.1*
COc1ccc(-c2csc(C3=C(O)CN(Cc4ccc(Cl)cc4)C3=N)n2)cc1OC	12.8	-17.6	2.9	15.6	-10.1	0.1	.
Cc1ccc(SCC(=O)NC2CCS(=O)(=O)C2)cc1C (configuration not stated)	4.1	-8.7	.	-33.0	1.9	0.1	.
COC(=O)[C@@]1(Cc2ccc(F)cc2)[C@H]2c3cc(C(=O)N4CCCC4)n(CCSCCO)c3C[C@H]2CN1C(=O)c1ccccc1	.	-3.8	.	-5.4	-0.7	5.6*	-0.2
CC(C)c1nc(Cl)c(C#N)c2c1CCC2	5.6	6.1	2.4	0.2	20.7	0.0	.
COc1ccc(S(=O)(=O)N(C)C[C@H]2Oc3ccc(NS(=O)(=O)c4cn(C)cn4)cc3CC(=O)N([C@@H](C)CO)C[C@@H]2C)cc1	.	15.0	.	.	.	.	.
O=C(COc1ccc(NS(=O)(=O)c2ccc(F)cc2)cc1)N1CCOCC1	-7.8	-20.5	-2.9	3.6	-2.3	11.3*	-0.9
C=CCn1c(=N)n(CC(=O)c2ccc(Cl)cc2)c2ccccc21	9.1	-3.2	-1.3	-18.5	24.6	6.7*	6.3*
COc1ccc(CCN(C)C(=O)c2cc(-c3ccccc3)nc3ccc(C)cc23)cc1OC	8.7	-7.2	-4.0	-36.1	8.0	7.8*	-0.2
O=C(CCN1C(=O)c2ccccc2S1(=O)=O)Nc1ccc2c(c1)OCCO2	3.6	-19.8	-1.4	-39.3	13.0	-0.1	.
CC(=O)N1c2ccccc2S(=O)(=O)c2c1ccc1ccccc21	3.4	3.6	.	-19.6	-2.9	12.7*	-0.1
CCC(c1nnnn1-c1c(C)cccc1C)N1CCN(c2ccc(C(F)(F)F)cc2[N+](=O)[O-])CC1 (configuration not stated)	.	.	.	-13.3	23.6	7.6*	-1.3
Cc1noc(C)c1NC(=O)Nc1cccc2c1O[C@H](CN(C)S(C)(=O)=O)[C@H](C)CN([C@@H](C)CO)C2=O	.	-6.5	.	.	.	.	.
CCNc1nc(SC(C)C(=O)OC)nc(N2CCOCC2)n1 (configuration not stated)	-2.2	.	-3.0	-1.9	1.3	66.0*	-0.9
COc1ccc(S(=O)(=O)Nc2cccc3ccc(O)cc23)cc1	-13.3	11.3	.	6.9	27.4	0.0	.
CCOC(=O)CSc1ccc2nnc(-c3cccs3)n2n1	-8.2	4.4	-0.8	11.6	20.8	9.1*	0.4
CCCC(=O)Nc1ccc2c(c1)OC[C@@H](C)N(Cc1cccc(F)c1)C[C@H](C)[C@H](OC)CN(C)C2=O	.	1.7	.	.	.	.	.
CCN(c1cccc(C)c1)S(=O)(=O)c1ccc2c(c1)CCCN2C(C)=O	7.8	25.3	-2.8	5.6	13.6	0.0	.
Cc1ccc(S(=O)(=O)N(C)C)cc1NC(=O)COC(=O)Cc1ccccc1F	5.6	-0.7	.	-1.9	1.1	10.9*	0.1
CC1CCCCN1CC(=O)NC(c1ccccc1)c1ccccc1 (configuration not stated)	-6.5	-21.5	-2.6	7.5	9.0	0.8	.
COc1ccccc1CCC(=O)OCC(=O)c1c(N)n(CC(C)C)c(=O)n(C)c1=O	16.5	-24.4	.	25.3	30.6	6.5*	-0.8
SMILES	EBV LMP1 NFkB	LGR2 inh	HSP90 refold inh	TROY signal inh	TWEAK-Fn14 inh	aDG glyco up	aDG conf
Cc1cc(NCc2ccccn2)n2ncc(-c3ccc(Cl)cc3)c2n1	-27.0	.	2.0	-19.4	-22.0	3.0*	4.6*
CCC(C)Sc1nc2c(cnn2-c2ccccc2)c(=O)[nH]1 (configuration not stated)	-9.4	1.8	0.5	-2.2	7.8	7.7*	-0.1
CN(C)CC(=O)N[C@@H]1C=C[C@H](CC(=O)NCCN2CCCCC2)O[C@H]1CO	.	5.1	.	.	.	.	.
CC1Sc2ccc(C(=O)NCc3ccccn3)cc2NC1=O (configuration not stated)	-8.8	-15.9	.	-9.7	0.9	5.5*	1.4
O=C(C[C@@H]1CC[C@H]2[C@@H](COC[C@@H](O)CN2C(=O)c2ccccc2F)O1)N1CCN(c2ccccc2)CC1	.	2.4	.	.	.	.	.
CCN1CCc2c(sc(NC(=O)c3ccc(S(=O)(=O)N4CCCCCC4)cc3)c2C(=O)NC)C1	-2.0	-6.1	-4.3	-10.0	-8.4	25.7*	0.4
CC(C)c1cn(CC[C@H]2CC[C@@H](NS(=O)(=O)Cc3ccccc3)[C@@H](CO)O2)nn1	.	-4.8	.	.	.	.	.
CC(=O)Nc1sc(N/N=C\c2ccccc2)nc1-c1cccs1	-11.7	-1.4	0.9	-26.6	-12.6	0.7	.
C[C@@H]1CN([C@H](C)CO)C(=O)Cc2cc(N(C)C)ccc2O[C@H]1CN(C)Cc1ccncc1	.	-14.8	.	.	.	.	.
O=C(COc1ccc(-c2ccccc2)cc1)Nc1cccnc1	7.8	-3.5	.	-13.9	9.3	4.6*	-0.8
Cn1cnc([N+](=O)[O-])c1Oc1ccc2ccccc2c1	9.4	-8.0	3.3	-2.5	46.7	4.7*	-0.7
Cc1cccnc1CCNC(=O)CCc1nnc(CCc2ccccc2)o1	-5.0	-3.3	0.5	-7.0	-14.6	3.3*	0.6
C#CCOCCOCCOCCNc1nc(N2CCN(C(=O)CCCCCCCCCCNC(=O)[C@@H](CCSC)n3cc(CCO)nn3)CC2)nc(N2CCN(C(=O)CCCCCCCCCCNC(=O)[C@@H]([C@H](C)O)n3cc(C)nn3)CC2)n1	-3.0	11.4	.	-28.3	23.3	0.2	.
Brc1ccccc1OCCCCn1cnc2ccccc21	12.1	-33.8	-3.0	-9.5	29.1	10.4*	2.2
CC(C)NC(=O)Nc1ccc2c(c1)CC(=O)N([C@H](C)CO)C[C@@H](C)[C@H](CN(C)Cc1ccccc1)O2	.	-4.2	.	.	.	.	.
CCn1c(NCc2ccco2)nc2c1c(=O)n(C)c(=O)n2C	-3.4	.	-0.3	-36.0	-2.9	6.3*	0.0
O=C1/C(=C/c2ccc3c(c2)OCO3)SC(=S)N1CCC(=O)N(CCO)c1ccccc1	3.5	9.1	.	27.3	39.2	1.5	.
O=C(Nc1ccc(F)c(F)c1)c1ccc(F)c(S(=O)(=O)N2CCC3(CC2)OCCO3)c1	-5.5	-2.7	-1.0	10.1	26.9	10.3*	0.2
CC(=O)Nc1cc2c(cc1[N+](=O)[O-])-c1ccccc1C2=NO	0.2	.	.	-25.2	-9.5	0.5	.
COc1cccc(S(=O)(=O)N(C)C[C@@H]2Oc3ncc(-c4cccc(C(=O)N(C)C)c4)cc3C(=O)N([C@@H](C)CO)C[C@@H]2C)c1	.	9.2	.	.	.	.	.
Clc1ccc(-c2cc(C3CCNCC3)[nH]n2)cc1	5.9	0.8	-4.0	-7.1	7.6	6.9*	1.3
